Compound activity: PubChem, National Center for Advancing Translational Sciences (NCATS)
Rows were chosen to be rich in hits. Some 7.5% of all compounds tested hit in one or more screens of this group.
TSHR antag: blocks TSH signaling through the human TSH receptor; AID 504810; TSHR-expressing cells, TSH-stimulated cAMP HTRF, 2 h; stronger effect = lower value; P16473; activity change, negative = inhibition, % at 11.5 µM; hit rate 0.2% among 330,000;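 active = activity change below a set negative limit, meaning inhibition stronger than a set level, cut at about -70% in these data; inconclusive = activity change between two set negative limits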
Target sequence (P16473 whole entry, looked up): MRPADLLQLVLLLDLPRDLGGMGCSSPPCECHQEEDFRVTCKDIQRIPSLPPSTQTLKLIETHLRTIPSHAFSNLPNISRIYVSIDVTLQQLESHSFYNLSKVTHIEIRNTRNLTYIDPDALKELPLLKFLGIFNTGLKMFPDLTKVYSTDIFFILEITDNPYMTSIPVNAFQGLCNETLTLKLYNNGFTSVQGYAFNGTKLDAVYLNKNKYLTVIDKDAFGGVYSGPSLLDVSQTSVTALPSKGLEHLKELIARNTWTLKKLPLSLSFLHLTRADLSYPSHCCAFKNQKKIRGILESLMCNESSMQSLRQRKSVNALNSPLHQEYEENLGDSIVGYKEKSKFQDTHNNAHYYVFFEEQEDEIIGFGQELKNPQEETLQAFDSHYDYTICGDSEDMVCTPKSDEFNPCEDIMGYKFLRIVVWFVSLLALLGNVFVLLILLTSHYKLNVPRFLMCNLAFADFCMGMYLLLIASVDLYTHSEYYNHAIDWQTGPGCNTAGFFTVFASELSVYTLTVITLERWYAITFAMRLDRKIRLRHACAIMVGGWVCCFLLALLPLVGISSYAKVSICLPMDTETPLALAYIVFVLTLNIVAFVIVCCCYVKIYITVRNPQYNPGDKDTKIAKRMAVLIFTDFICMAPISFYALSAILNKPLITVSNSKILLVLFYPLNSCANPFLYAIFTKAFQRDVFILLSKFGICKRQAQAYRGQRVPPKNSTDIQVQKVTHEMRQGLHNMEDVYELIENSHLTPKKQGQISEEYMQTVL
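Competitive HTRF cAMP read-out (cryptate anti-cAMP antibody, cAMP-d2; 30 min, room temperature) in freshly harvested TSHR cells. Compounds added before TSH at EC80 (4nM final), followed by 2 hours' incubation at 37 deg C.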
RORgamma inh: blocks mouse ROR gamma transcriptional activity; P51450; Drosophila S2 Gal4-RORgamma UAS-luciferase reporter, 20 h; Potency, µM (series often up to 53.6 µM), for inactives: at the highest dose activity change, negative = inhibition, hits mostly inhibitors; hit rate 5.4% among 310,000; AID 2551; note: potency is the fitted concentration of half-maximal effect; nearly all actives have a fitted effect of over 60% in size
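Drosophila S2 cells stably expressing Gal4-DBD/mouse RORγ fusion under metallothionein promoter plus UAS-luciferase; compound 1 h, then 700 uM CuSO4 induction for 20 h at ambient temperature; inhibition read as reduced luminescence.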
ELG1 repair inh: blocks ELG1-dependent DNA repair in HEK293T cells; Potency, µM (highest dose often 46.1 µM), without a hit: at the top dose activity change, negative = inhibition, hits mostly inhibitors; hit rate 2.3% among 330,000; HEK293T ELG1-luciferase reporter, luminescence, 16 h; DNA damage induced by 5-fluorouridine; note: potency is the fitted concentration of half-maximal effect; nearly all actives have a fitted effect of over 55% in size
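Cells (2,000 per well) received 5-fluorouridine plus test compound or DMSO and were incubated 16 hr at 37 °C, 5% CO2. Luciferase activity was read by luminescence 30 min after ONE-Glo addition; signal suppression marked inhibition of damage-induced ELG1 function.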
B2AR arrestin: beta2AR (human) beta-arrestin recruitment activity; P07550; beta-arrestin recruitment to beta2AR, cell-based reporter; Potency, µM (titrated, usually from 46.1 µM), for the others: at the top dose activation, actives largely listed as activators; hit rate 0.02% among 330,000; AID 492947;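 note: potency is the fitted concentration of half-maximal effect; 0% = DMSO controls and full agonism = EC100 isoproterenol or metaproterenol; nearly all actives have a fitted effect of over 65% in size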
VP16 counter: counter-screen for ROR gamma inhibitors: Gal4-VP16 reporter | AID 2546 | Potency, µM (series often up to 53.6 µM), inactives show at the highest dose activity, negative = inhibition, actives largely listed as inhibitors | hit rate 3.5% among 310,000 | Drosophila S2 Gal4-VP16 UAS-luciferase, luminescence, 20 h;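 note: Gal4-VP16 expression switched on by copper sulfate through the metallothionein promoter; potency is the fitted concentration of half-maximal effect; nearly all actives have a fitted effect of over 50% in size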
The depositor's hits bear a star; ? = inconclusive; / = not tested or not shown; [ ] = remark or other dose. Unless noted, calls come from the whole dose curve; as a rule, active = well fitted curve in the direction sought with a large enough effect; inconclusive = small, poorly fitted or top-dose-only effect, or another doubt; inactive = no such curve, though single readings can be large; an effect the other way counts as inactive or inconclusive. Unless noted, % is set by controls: 0 for no effect and ±100 for the full control effect.

SMILES | TSHR antag | RORgamma inh | ELG1 repair inh | B2AR arrestin | VP16 counter
O=C(NC1CCN(C(=O)N2c3ccccc3Sc3ccccc32)CC1)c1ccco1 | -22 | 5% | 23µM* | -1% | ?
Cc1ccc(S(=O)(=O)NNc2nc3ccccc3nc2C(F)(F)F)cc1 | 0 | 18µM* | 1% | 0% | ?
FC(F)(F)c1nc(NCc2ccccc2)c2nnn(Cc3ccccc3)c2n1 | 53 | 8.9µM* | 11% | 0% | -27%
C/C(=N\NC(=O)C(C)Oc1ccc([N+](=O)[O-])cc1)c1ccccn1 (centres undefined) | 2 | 1.1µM* | ? | -1% | 2.2µM*
COc1ccc(/C=N\NC(=O)c2cc(O)c(O)c(O)c2)cc1COc1ccc(C(=O)OCC(C)C)cc1 | -1 | -8% | ? | -1% | -22%
S=C(NC1CCCC1)N1CCN(C/C=C/c2ccccc2)CC1 | 7 | ? | 18µM* | 0% | ?
O=C(CN1C(=O)c2ccccc2S1(=O)=O)c1ccc(OC(F)F)cc1 | 5 | 13µM* | 12µM* | 0% | 10µM*
COc1cc(OC)nc(NC(=S)NC(=O)c2ccccc2)n1 | 4 | 5µM* | 5% | -1% | ?
CC(C)c1ccc(N2C(=O)CC(Sc3nc4ccccc4o3)C2=O)cc1 (centres undefined) | 19 | 5µM* | ? | 0% | 4µM*
O=C(NC(=S)N1CCN(c2ccccc2)CC1)c1c(F)cccc1F | ? | 0.71µM* | 5% | ? | 1.4µM*
CC(C)C(NC(=O)c1ccc(Br)cc1)C(=O)NC1=NCCS1 (centres undefined) | 3 | -2% | ? | 0% | 7%
CN1CCN(C(=S)Nc2ccc(Cl)cc2)CC1 | -1 | 0% | 6% | 0% | 5%
CCOc1ccnc2c1c(=O)n(Cc1cc(OC)cc(OC)c1)c(=O)n2C | -140* | -27% | ? | 0% | -3%
CCOC(CCn1c(SCc2ccc([N+](=O)[O-])cc2)nc2ccccc2c1=O)OCC | -19 | -44% | 15µM* | -1% | ?
Oc1[nH]c2ccc(Br)cc2c1N=NC(=S)Nc1ccc(F)cc1 | -5 | 0.79µM* | ? | 0% | 7.9µM*
COc1cc(/C=C/c2ccccc2)oc(=O)c1 | / | 9% | / | / | -4%
CCc1ccc(OCC2c3cc(OC)c(OC)cc3CCN2C(=S)NCCOC)cc1 (centres undefined) | -4 | 20%[10 µM] | 23µM* | 1% | -12%
COc1cccc([C@H]2Oc3ccc(OC)cc3/C(=N\O[C@@H]3O[C@H](COC(C)=O)[C@H](OC(C)=O)[C@H](OC(C)=O)[C@H]3OC(C)=O)[C@@H]2O)c1 | / | 9%[10 µM] | / | / | -1%[10 µM]
COc1ccccc1C(C)Nc1nc(-c2cccnc2)nc2ccccc12 (centres undefined) | 32 | -4% | -9% | -1% | 0%
CCOC(=O)[C@@H]1[C@H]2COc3cc(OC)ccc3[C@H]2N2C(=O)N(c3cccc(F)c3)C(=O)[C@]12C | -4 | / | ? | -1% | /
CSc1ccc(/C=N/n2c(COc3ccccc3)n[nH]c2=S)cc1 | 5 | ? | 5% | 0% | ?
Cc1nc2ccc(NC(=O)c3ccc4ccccc4n3)cc2s1 | 27 | 2% | ? | 0% | 15%
CSCCNC(=O)c1ccc2nc(C3CCCCC3)oc2c1 | 8 | ? | ? | -1% | 4%
COc1ccc(S(=O)(=O)N2CCc3ccccc32)cc1[N+](=O)[O-] | -15 | 13% | 6.5µM* | 0% | 6%
N#C/C(=C(/O)COC(=O)COc1cccc(Br)c1)c1nc2ccccc2[nH]1 | -6 | -11% | ? | 1% | 13µM*
SMILES | TSHR antag | RORgamma inh | ELG1 repair inh | B2AR arrestin | VP16 counter
Cc1ccc(SCCNC(=O)c2ccc(C)c(S(=O)(=O)Nc3ccccc3C)c2)cc1 | -11 | ? | 2.9µM* | 0% | -8%
COc1ccc(NC(=O)C2CCN(S(=O)(=O)c3cccc4cccnc34)CC2)cc1OC | 14 | ? | ? | -1% | -1%
O=[N+]([O-])c1ccc(F)c(N=Cc2ccc(Br)s2)c1 | 0 | -2% | 23% | 0% | 3%
Cc1cc(C(=O)OCC(=O)NCc2ccco2)c(C)n1-c1ccc(F)cc1 | 20 | 9% | 5% | -1% | -3%
Cc1ccc(/C=N/Nc2ccc3ccccc3n2)o1 | -9 | 13µM* | ? | 0% | 18µM*
CCOc1ccc(CN2CCNC(=O)C2CC(=O)NCc2ccccn2)cc1 (centres undefined) | -6 | 11µM* | 14% | -1% | -7%
COc1ccc(S(=O)(=O)N2CCC(C(=O)Nc3ccccc3C)CC2)c2cccnc12 | / | -1% | 18µM* | 0% | 15%
CC(C)C[C@H](NC(=O)c1nc[nH]c1C(=O)N1CCC(C)CC1)C(=O)OCc1ccccc1 | 5 | ? | 26% | -1% | ?
COc1ccc(NC2=Nc3cccc4cccc2c34)cc1 | -9 | 13µM* | ? | 0% | ?
Cc1ccc(-c2c(C(=O)N/N=C/c3ccsc3)nnn2-c2nonc2N)cc1 | -2 | 7.1µM* | 0% | 1% | 20µM*
CCOc1ccc(-c2nnc(NC(=O)Cc3cc(OC)c(OC)c(OC)c3)o2)cc1 | 3 | 11µM* | ? | 0% | ?
S=C(NCCc1ccccc1)Nc1ccc(N2CCCCC2)cc1 | -3 | 7.9µM* | 13% | -1% | ?
CCCOc1ccc(-c2c(C(=O)N/N=C(\C)COc3ccccc3)nnn2-c2nonc2N)cc1 | -34 | ? | 11% | 0% | 0%
CC1=NN(C(=O)Cc2ccc([N+](=O)[O-])cc2)C(O)(C(F)(F)C(F)(F)F)C1 (centres undefined) | 2 | 3.5µM* | -3% | 0% | 5µM*
O=C(N/N=C/c1ccccn1)c1cc(C2CC2)nc2ccccc12 | 0 | 10µM* | -3% | 0% | 13µM*
Cc1cccc(-n2c(SCC(=O)N3CC(=O)Nc4ccccc43)nc3ccccc3c2=O)c1 | 1 | 12% | ? | 0% | -6%
CN1CCc2c(n(CC(O)CN3C(=O)c4ccccc4S3(=O)=O)c3ccccc23)C1=O (centres undefined) | 4 | ? | 15µM* | -1% | -2%
CC1CCN(C(=S)c2cn(Cc3cccc(F)c3)c3ccccc23)CC1 | -3 | 10µM* | 4% | 0% | ?
Cc1cccn2c(=O)c3cc(C(=O)NCCc4ccccc4)c(=N)n(Cc4ccco4)c3nc12 | -4 | 1% | 15µM* | 0% | -18%
CCOc1ccccc1NC(=O)CCS(=O)(=O)c1ccc(Br)cc1 | -1 | 7% | -4% | -1% | 0%
O=C(Nc1cccc(Cl)c1)c1cc(S(=O)(=O)NCCc2ccc(Cl)cc2)ccc1F | -4 | ? | ? | 0% | 10µM*
CCOc1cc(C)c(-c2onc(C(F)(F)F)c2-c2csc(C)n2)c(O)c1 | -6 | 12% | -22% | 0% | 11µM*
CCCOc1ccc(C2=NNC(c3cccs3)=Nc3ccc(OC)cc32)cc1 | 11 | 21% | 16µM* | -1% | -4%
Cc1ccc(S(=O)(=O)CCC(=O)Nc2cccc(S(=O)(=O)N3CCCCCC3)c2)cc1 | -14 | / | 5% | 0% | /
CCCNC(=O)OC[C@@H]1O[C@H](CCO/N=C(\C)CCC(=O)OC[C@@H]2O[C@H](C#Cc3ccccc3)C=C[C@@H]2Oc2ccc(C)cc2)C=C[C@@H]1Oc1ccc(OC)cc1 | / | -3%[10 µM] | / | / | -5%[10 µM]
O=C(NNC(=O)c1cccs1)c1ccc(F)cc1 | 14 | 8% | ? | 0% | 5%
COc1ccc(CCN2CC(C(=O)Nc3cc(F)ccc3F)CC2=O)cc1OC (centres undefined) | 11 | / | 1% | 0% | /
CCCc1nnc(NC(=O)c2nc(S(=O)(=O)Cc3ccc(C)cc3)ncc2Cl)s1 | -41 | ? | 0% | 0% | ?
C/C(=N\NC(=O)c1cc2ccccc2cc1O)c1ccc(C)o1 | 14 | 8.9µM* | ? | 0% | ?
CCOc1ccc(N(CC(=O)N/N=C(\C)c2cccc(NC(C)=O)c2)S(=O)(=O)c2ccccc2)cc1 | -6 | 16% | ? | 4% | -6%
